# Compounds with a hit are over-represented: about 7.4% of the library has one in this group of screens.
# SMN2 splice enh: qHTS Assay for Enhancers of SMN2 Splice Variant Expression; HEK293 SMN2-luciferase splicing reporter, luminescence, 30-36 h; AID 1458, 2008; 2.8% of 210,000 active; Potency, µM (titrated, usually from 46.1 µM), inactives show top-dose activity change, positive = activation, hits mostly activators; note: % of control where 0% means no effect; nearly all actives have a fitted effect of over 55% in size
#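 HEK293 cells carry an SMN2 […]–luciferase reporter in which exon 7 inclusion puts luciferase in frame. Cells were plated 10-12 h before compound addition, then incubated 30-36 h at 37C. ONE-Glo luminescence was read; sodium butyrate at 4.5 mM final served as control.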
# Rab9 prom act: qHTS Assay for Rab9 Promoter Activators; Huh7 Rab9 promoter-luciferase reporter, luminescence, 24 h; Potency, µM (top dose mostly 9.22 µM), inactives show at the highest dose activation, negative = inhibition, hits mostly activators; 2.8% of 320,000 active; note: % of control where 0% means no effect; nearly all actives have a fitted effect of over 60% in size
#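 Stable Rab9-luc Huh7, 1500 cells/well, 2 h settle; cmpd in DMSO, 24 h, 37 °C/5% CO2; luciferase reagent 10 min RT; luminescence.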
# NPC1 prom act: qHTS Assay for NPC1 Promoter Activators. Huh7 NPC1 promoter luciferase reporter, 24 h. Potency, µM (series often up to 9.22 µM), for inactives: at the highest dose activation, actives largely listed as activators. 2.4% of 320,000 active. AID 485313, 2010; note: % of control where 0% means no effect; nearly all actives have a fitted effect of over 60% in size
#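 Luciferase expression driven by the NPC1 promoter was measured in stably transfected Huh7 cells after a 24 h compound incubation, using a luciferase reagent and a luminescence read.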
# FLuc counter: qHTS profiling assay for firefly luciferase inhibitor/activator using purifed enzyme and Km concentrations of substrates (counterscreen for miR-21 project). purified FLuc, Km substrates, luminescence inhibition. Potency, µM (doses to about 57.5 µM), for the others: at the highest dose activity change, negative = inhibition, most hits filed as inhibitors. 6.9% of 360,000 active. AID 588342, 2011;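 note: plate controls were vehicle for no effect and reference inhibitor for full effect; nearly all actives have a fitted effect of over 55% in size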
# Target sequence (P08659 whole entry, looked up): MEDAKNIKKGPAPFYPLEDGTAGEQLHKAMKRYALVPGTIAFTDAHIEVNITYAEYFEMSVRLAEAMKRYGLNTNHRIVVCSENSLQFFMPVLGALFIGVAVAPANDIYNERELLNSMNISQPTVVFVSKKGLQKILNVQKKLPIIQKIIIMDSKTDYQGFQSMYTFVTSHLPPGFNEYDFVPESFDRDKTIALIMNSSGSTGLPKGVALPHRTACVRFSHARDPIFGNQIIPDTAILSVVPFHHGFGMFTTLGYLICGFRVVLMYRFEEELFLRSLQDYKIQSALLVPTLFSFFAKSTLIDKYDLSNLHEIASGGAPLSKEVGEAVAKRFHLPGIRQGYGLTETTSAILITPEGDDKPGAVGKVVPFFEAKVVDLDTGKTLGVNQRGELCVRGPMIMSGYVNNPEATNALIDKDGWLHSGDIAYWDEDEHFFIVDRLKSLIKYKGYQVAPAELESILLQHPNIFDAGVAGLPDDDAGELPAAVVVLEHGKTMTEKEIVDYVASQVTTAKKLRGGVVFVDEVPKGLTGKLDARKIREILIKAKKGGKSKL
#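 Purified P. pyralis luciferase, 10 nM final, with Km-level 10 uM D-luciferin and 10 uM ATP in 50 mM Tris acetate pH 7.5, 10 mM Mg acetate, 0.01% Tween-20, 0.05% BSA; 6-point qHTS titration about 60 µM downward; luminescence read.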
# ELG1 genotox: qHTS screen for small molecules that induce genotoxicity in human embryonic kidney (HEK293T) cells expressing luciferase-tagged ELG1. HEK293T ELG1-luciferase reporter, luminescence, 16 h. Potency, µM (titrated, usually from 46 µM), for inactives: at the highest dose activity change, positive = activation, usual class: activators. 1.3% of 330,000 active; note: % of control where 0% means no effect; nearly all actives have a fitted effect of over 60% in size
#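 DMSO vehicle served as control against compound-treated ELG1-luciferase HEK293T cells; exposure lasted 16 hr at 37 °C and 5% CO2, followed by ONE-Glo luminescence detection after 30 min.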
# * = called active by the depositor; ? = inconclusive; nt = no result given. Calls come from the whole dose curve; as a rule, active = well fitted curve in the direction sought with a large enough effect; inconclusive = small, poorly fitted or top-dose-only effect, or another doubt; inactive = no such curve, though single readings can be large; an effect the other way counts as inactive or inconclusive. Potency is the fitted concentration of half-maximal effect.
SMILES,SMN2 splice enh,Rab9 prom act,NPC1 prom act,FLuc counter,ELG1 genotox
O=C1/C(=C/c2ccccc2)Oc2cc(OC(=O)N3CCOCC3)ccc21,?,20.4%,?,13.5µM*,9.3%
Nc1nc2ccccc2n1/N=C/c1ccc(Br)cc1,35.5µM*,?,?,?,16.4µM*
O=C(Nc1cc(-c2nc3ccccc3o2)ccc1Cl)c1sc2c([N+](=O)[O-])cccc2c1Cl,-7.0%,nt,nt,-1.6%,nt
COc1cc(/C=C2\NC(=S)NC2=O)ccc1OCc1cccc(C(=O)O)c1,nt,17.4%,18.7%,0.379µM*,20.6µM*
COc1ccc(Cl)cc1NC(=O)c1c(NCc2cccs2)sc2c1CCC(C)C2 (configuration not stated),nt,nt,nt,-8.5%,nt
COc1ccc(NC(C)=O)cc1CNC(=O)COc1ccccc1C(=O)Nc1cccc(C)c1C,nt,9.8%,-0.6%,?,-7.8%
Cc1cc(C(=O)CSc2ccccc2)cc(C)c1O,nt,-0.1%,?,19µM*,?
Cc1ccc(NC(=O)c2ncc(Cl)c(Cl)c2Cl)cc1C,?,2.82µM*,-3.4%,-15.0%,?
CC(=O)Nc1ccc(-c2cn3ccsc3n2)cc1,10µM*,1.41µM*,1.58µM*,12µM*,5.8µM*
Cc1ccc2oc(-c3ccc(NC(=O)c4ccc5c(c4)OCO5)cc3)nc2c1,-10.3%,13.7%,2.4%,?,13.0%
Nn1c(Cc2ccccc2)nc2cc(Cl)ccc2c1=O,nt,-0.6%,-3.2%,-0.1%,-2.1%
O=C(CSc1cn(CC(=O)N2CCCCC2)c2ccccc12)Nc1ccccc1F,nt,nt,nt,-12.6%,nt
CC1CCCN(C(=O)c2cc3ccc4cccnc4c3[nH]2)C1 (configuration not stated),nt,nt,nt,0.426µM*,nt
COc1ccc(OC)c(/C=C(\C#N)c2nc(-c3ccc(F)cc3)cs2)c1,nt,nt,nt,1.8%,nt
O=C(O)c1cc(N/N=C/c2cccc3ccccc23)ccc1Cl,nt,1.41µM*,0.794µM*,7.57µM*,?
CCOc1ccc(-c2c(C)nn3c(C)c(C(=O)NCc4cccc(OC)c4)cnc23)cc1OCC,nt,nt,nt,-6.3%,nt
O=C(O)c1ccc(-c2ccc(/C=N/Nc3ccc([N+](=O)[O-])cc3)o2)cc1,nt,21.8%,23.2%,16.9µM*,0.3%
NC(=O)C1CCN(c2nc(-c3ccc(C(F)(F)F)cc3)cs2)CC1,nt,nt,nt,16.9µM*,nt
CCC(C)NC(=O)COCc1cc(-c2ccc3c(c2)OCO3)on1 (configuration not stated),nt,-1.8%,6.0%,?,2.2%
S=C(NCCc1ccccc1)Nc1cnc2ccccc2c1,?,?,25.4%,26.9µM*,?
O=C(CSc1nnc(SCc2ccc(Cl)cc2)s1)N/N=C/c1ccc(C(=O)O)cc1,nt,0.1%,9.8%,1.35µM*,1.7%
O=c1[nH]cnc2cc(-c3ccccc3)sc12,?,?,3.55µM*,12µM*,?
O=C(O)CCCNC(=O)c1nn(Cc2ccccc2)c(=O)c2ccccc12,nt,0.4%,-1.8%,-1.0%,0.6%
NS(=O)(=O)c1cc(C(=O)OCC(=O)c2ccc3c(c2)OCCO3)ccc1Cl,-0.7%,2.82µM*,2.82µM*,0.213µM*,?
Cc1ccc(-c2nnc(COC(=O)c3cccs3)o2)cc1,nt,20.9%,?,6.75µM*,?
SMILES,SMN2 splice enh,Rab9 prom act,NPC1 prom act,FLuc counter,ELG1 genotox
Cc1ccc(N2CCN(c3nc4ccccc4n4nnnc34)CC2)c(C)c1,3.5%,nt,nt,-6.8%,nt
CC(C)NC(=S)N/N=C/c1ccc(C(C)(C)C)cc1,0.2%,-31.8%,5.7%,-3.1%,-5.2%
N#Cc1ccc(OCC(O)CN2CCC(C(O)(c3ccccc3)c3ccccc3)CC2)cc1 (configuration not stated),nt,-1.1%,1.6%,0.9%,-2.9%
COc1ccccc1/C=C/C(=O)Nc1cccc(C(C)=O)c1,12.9%,27.4%,20.4%,10.7µM*,1.5%
COc1ccc(NC(=O)CN(C)S(=O)(=O)c2ccc3[nH]c4c(c3c2)CCCC4)cc1Cl,nt,nt,nt,-13.5%,nt
O=C(COc1ccccc1Cl)Nc1ccccc1C(=O)N1CCCCC1,nt,?,?,?,5.1%
c1ccc(CCNc2ncnc3ccccc23)cc1,nt,-23.4%,-19.4%,12µM*,2.1%
CC(NC(=O)CSc1nnc(-c2cccnc2)n1N)c1ccccc1 (configuration not stated),10.3%,1.7%,1.6%,-3.0%,0.0%
CN1C(=O)/C(=C\c2cc(N=Nc3ccccc3)ccc2O)SC1=S,-34.8%,11.4%,-0.8%,?,-12.7%
COC(=O)c1c(NC(=O)Cc2coc3cc(C)cc(C)c23)sc2c1CCC2,0.2%,nt,nt,-13.9%,nt
CCc1ccc(-n2c(=S)sc3c(=O)n(-c4ccccc4C)c(SCC(=O)O)nc32)cc1,nt,0.1%,-3.4%,1.7%,-2.0%
N#C/C(=C/c1ccc(N2CCOCC2)o1)C(=O)Nc1ccccc1,14.1µM*,2µM*,2µM*,2.69µM*,?
COc1ccc(Nc2nc(-c3ccc(OC)cc3)cs2)cc1,?,1.58µM*,3.16µM*,?,?
CCN(C(=O)COC(=O)c1cn(-c2ccccc2)nc1-c1ccccc1)C1CCS(=O)(=O)C1 (configuration not stated),10.5%,-0.8%,-3.4%,23.9µM*,4.8%
Cc1cccc(NC(=O)CC2CCC2)c1,3.7%,4.5%,8.9%,-11.4%,5.0%
COc1ccc2c(c1)-c1nc(NC(=O)c3cccs3)sc1CC2,3.5%,20.2%,3.0%,19µM*,-0.9%
COc1ccc(C(=O)Nc2ccc(NC(=O)c3ccco3)c(Cl)c2)cc1OC,-17.3%,3.9%,-3.1%,-2.5%,-0.4%
Cc1cc(OCc2nc3ccccc3s2)ccc1N,nt,0.562µM*,1µM*,1.51µM*,2.91µM*
CCOc1ccc2nc(N3CCCCCC3)sc2c1,7.94µM*,1µM*,1.12µM*,1.07µM*,?
CCCC(O)c1nc2ccccc2n1Cc1ccccc1OC (configuration not stated),nt,nt,nt,-5.6%,nt
CSc1nc(Nc2ccc(C)cc2C)cc(-c2ccccc2)n1,nt,nt,nt,-0.1%,nt
CCCn1c(-c2ccc(F)cc2)nc2c(NCCCCN(C)C)nc(C)nc21,-1.9%,nt,nt,nt,nt
CCOc1ccccc1Nc1nc(N)nc(CSc2nncn2C)n1,-0.1%,-4.7%,-2.0%,4.4%,-0.7%
O=C(NCc1ccccc1)c1nc(-c2ccc(Cl)cc2)n2c1CCCCC2,nt,nt,nt,-12.5%,nt
O=C(c1cc2ccccc2o1)c1cccs1,?,2.82µM*,3.55µM*,10.7µM*,15.6%
CC(=O)c1sc(N/N=C2\CC3CC2C(C)C3(C)C)nc1C (configuration not stated),nt,?,?,13.5µM*,?
